Potency and affinity values are given separately. Active and inactive are the calls of the source.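 The calls were made as follows: active = compounds whose fitted half-maximal cell-killing dose is at most twice the top tested dose; inconclusive = flat curve with 30 to 70 percent signal loss, or poor fit; inactive = the rest.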

From PubChem BioAssay AID651863 (Broad Institute, 2012) come the findings set out here.

A short description of this experiment: kidney cell line viability loss – HEK293T, luminescence plate reader, powder samples, set 4, cytotoxicity control, dose response (AID 651863). To be noted: CellTiter-Glo ATP luminescence, 48 h; series mostly up to 26 µM. (ATP-based viability assays read luminescence as a measure of living cells.)
As for `O=C(O)[C@H]1CCCC[C@H]1C(=O)N1CCC2=C(CCCC2)C1CN1C(=O)c2ccccc2C1=O` (some centres not stated), the outcome was inactive.
As for `COc1ccccc1CCNC(=O)[C@@H]1c2ccccc2CCN1C(=O)C1CCCCC1C(=O)O` (some centres not stated), the molecule was called inactive.
Then `Cc1cc(C)c(S(=O)(=O)Nc2cc(C(C(=O)OCc3ccccc3)C(=O)OCc3ccccc3)c(O)c3ccccc23)c(C)c1`, with “inactive”; and `CCOC(=O)Cc1nc(NS(=O)(=O)c2c(C)cc(C)cc2C)c2ccccc2n1`, with “inactive”.
On to `Cc1ccc(S(=O)(=O)Nc2cc(C(C(=O)OC(C)C)C(=O)C(F)(F)F)c(O)c3ccccc23)cc1` (configuration not stated), for which the molecule was classed as inactive.
As for `O=C(O)[C@H]1CCCC[C@H]1C(=O)N1CCc2ccccc2C1` (racemic), the molecule was classed as inactive.
To `O=C(NC[C@@H]1c2ccccc2CCN1C(=O)[C@@H]1CCCC[C@@H]1C(=O)O)c1ccc(CN2CCOCC2)cc1` belongs “inactive”; to `O=C1c2ccccc2C(=O)N1C[C@@H]1c2ccccc2CCN1C(=O)OCc1ccccc1`, “inactive”.
`COC(=O)[C@@H]1CCCC[C@@H]1C(=O)N1CCc2ccccc2[C@@H]1CN1C(=O)c2ccccc2C1=O`: the molecule was classed as inactive.
With `O=C(O)C1CCCCC1C(=O)N1CCc2ccccc2C1CN1C(=O)Cc2ccccc2C1=O` (configuration not stated), the molecule was called inactive.
As for `CCOC(=O)C(C(=O)OCC)c1nc(NS(=O)(=O)c2c(C)cc(C)cc2C)c2ccccc2n1`, the outcome was inactive.
Take `O=C(NC[C@@H]1c2ccccc2CCN1C(=O)[C@@H]1CCCC[C@@H]1C(=O)O)c1ccccc1CO`: the molecule was classed as inactive.
As to `COC(=O)[C@H]1CCCC[C@H]1C(=O)N1CCc2ccccc2[C@H]1CN1C(=O)c2ccccc2C1=O`, the molecule was classed as inactive.
Take `CC(C)CNc1nc(NS(=O)(=O)c2ccccc2)c2ccccc2n1`: the result was inactive.
On to `O=C(NCCc1ccccc1)c1ccccc1C(=O)NC[C@@H]1c2ccccc2CCN1C(=O)C1CCCCC1C(=O)O` (some centres not stated), for which the molecule was classed as inactive.
Take `Cc1ccc(S(=O)(=O)NC[C@@H]2c3ccccc3CCN2C(=O)[C@@H]2CCCC[C@@H]2C(=O)O)c(C)c1`: the molecule was called inactive.
To `Cc1cc(C)c(S(=O)(=O)Nc2nc(C(C(=O)OC(C)C)C(=O)C(F)(F)F)nc3ccccc23)c(C)c1` (configuration not stated) belongs “inactive”.
Regarding `O=C(O)CCC(=O)N1CCc2ccccc2C1CN1C(=O)c2ccccc2C1=O` (configuration not stated), the molecule was called inactive.
Consider `Cc1cc(C)c(S(=O)(=O)Nc2nc(NCCO)nc3ccccc23)c(C)c1`, for which the call was inactive.
`COC(=O)CNc1nc(NS(=O)(=O)c2c(C)cc(C)cc2C)c2ccccc2n1`: the molecule was called inactive.
For `O=C(O)[C@H]1CCCC[C@H]1C(=O)N1CCc2ccccc2[C@H]1CNS(=O)(=O)c1ccccc1`, the outcome was inactive.
To `Cc1ccc(S(=O)(=O)NNc2nc(N3CC(O)CC3C(=O)O)nc3ccccc23)cc1` (configuration not stated) belongs “inactive”; to `O=C(O)[C@@H]1CCCN1C(=O)N1CCc2ccccc2[C@H]1CN1C(=O)c2ccccc2C1=O`, “inactive”; to `O=C(O)Cc1ccccc1C(=O)N1CCc2ccccc2[C@H]1CN1C(=O)c2ccccc2C1=O`, “inactive”.
For the molecule `O=C(O)[C@H]1CCCC[C@H]1C(=O)NC(CN1C(=O)c2ccccc2C1=O)c1ccccc1` (some centres not stated), the molecule was classed as inactive.
Regarding `O=C(NCCO)c1ccccc1C(=O)NC[C@@H]1c2ccccc2CCN1C(=O)C1CCCCC1C(=O)O` (some centres not stated), the molecule was classed as inactive.
In the case of `O=C(O)[C@H]1CCCC[C@H]1C(=O)N1CCc2ccccc2[C@H]1CNS(=O)(=O)c1ccc([N+](=O)[O-])cc1`, the result was inactive.
Turning to `C=CC(=O)NC[C@@H]1c2ccccc2CCN1C(=O)[C@@H]1CCCC[C@@H]1C(=O)O`, the result was inactive.
Consider `C[C@@H](NC(=O)C1CCCC[C@H]1C(=O)O)c1ccccc1` (mixture of isomers), for which the molecule was called inactive.
To `O=C(O)[C@H]1CCCC[C@H]1C(=O)N1CCc2ccccc2C1CCN1C(=O)c2ccccc2C1=O` (some centres not stated) belongs “inactive”.
Take `O=C(O)C1CCCCC1C(=O)N1CCCCC1CN1C(=O)c2ccccc2C1=O` (configuration not stated): the call was inactive.
Take `O=C(O)C1CCCCC1C(=O)Nc1ccccc1CN1C(=O)c2ccccc2C1=O` (configuration not stated): the call was inactive.
